Common to all, as to assay: DAPPL (digital affinity profiling via proximity ligation, sequencing); 10 mM Tris-HCl pH 7.5, 50 mM NaCl, 1 mM DTT, 4% glycerol, room temperature, 30 min; GST-TFs on glutathione beads, 16-mer random dsDNA library, 0.1% formaldehyde crosslink after washing; high values mean tight binding
For one assay, the target named is T1, FEV (Homo sapiens, UniProt Q99581 1-238).
T1 sequence: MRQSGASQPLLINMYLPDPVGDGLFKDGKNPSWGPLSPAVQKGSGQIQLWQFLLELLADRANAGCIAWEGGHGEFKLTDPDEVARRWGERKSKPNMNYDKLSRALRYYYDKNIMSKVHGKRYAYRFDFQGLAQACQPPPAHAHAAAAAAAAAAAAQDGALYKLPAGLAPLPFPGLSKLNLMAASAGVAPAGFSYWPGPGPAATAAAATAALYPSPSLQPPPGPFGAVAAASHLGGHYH
The settings on record: protein: recombinant; tags: N-terminal GST; dsDNA, one strand shown. The method, boiled down: (§1)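 Human transcription factors fused to GST were expressed in yeast, captured on glutathione beads, given DNA barcodes and pooled with a GST-only negative control. Pools were incubated with 200 nmole of a 16-mer random double-stranded DNA library in Tris/NaCl/DTT/glycerol buffer at room temperature for 30 min. They were then washed, crosslinked with 0.1% formaldehyde, proximity-ligated (BsaI/T4 ligase, 1 h, 37 °C), PCR-amplified and sequenced on an Illumina NextSeq500. Binding signal is each 6-mer's read frequency for a factor divided by its frequency for the GST control.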

For a further assay, the target named is ETV5 (Homo sapiens, UniProt P41161 1-510). The settings on record: protein: recombinant; tags: N-terminal GST; dsDNA, one strand shown. The essentials:
as §1

In the next assay the target is HSF1 (Homo sapiens, UniProt Q00613 1-529). The settings on record: protein: recombinant; tags: N-terminal GST; chain copies: 3; dsDNA, one strand shown. The method, boiled down: as §1
HSF1, sequence (Q00613 whole entry): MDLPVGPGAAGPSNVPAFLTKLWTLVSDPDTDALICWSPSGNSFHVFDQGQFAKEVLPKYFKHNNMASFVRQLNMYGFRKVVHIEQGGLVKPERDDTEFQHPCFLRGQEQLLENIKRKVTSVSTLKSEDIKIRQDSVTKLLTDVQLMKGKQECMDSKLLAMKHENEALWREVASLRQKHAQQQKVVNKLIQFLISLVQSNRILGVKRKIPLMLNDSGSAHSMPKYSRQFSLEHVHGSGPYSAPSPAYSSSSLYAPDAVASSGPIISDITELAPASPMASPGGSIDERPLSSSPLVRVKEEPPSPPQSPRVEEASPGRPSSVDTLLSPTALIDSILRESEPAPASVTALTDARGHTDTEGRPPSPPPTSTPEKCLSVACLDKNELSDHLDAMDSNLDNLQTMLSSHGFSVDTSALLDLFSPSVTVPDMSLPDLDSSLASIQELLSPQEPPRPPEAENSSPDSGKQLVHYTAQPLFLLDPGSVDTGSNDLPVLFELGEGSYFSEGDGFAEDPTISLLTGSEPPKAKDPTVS
The target in the next assay is T2, SPIC (Homo sapiens, UniProt Q8N5J4 1-248).
T2 sequence: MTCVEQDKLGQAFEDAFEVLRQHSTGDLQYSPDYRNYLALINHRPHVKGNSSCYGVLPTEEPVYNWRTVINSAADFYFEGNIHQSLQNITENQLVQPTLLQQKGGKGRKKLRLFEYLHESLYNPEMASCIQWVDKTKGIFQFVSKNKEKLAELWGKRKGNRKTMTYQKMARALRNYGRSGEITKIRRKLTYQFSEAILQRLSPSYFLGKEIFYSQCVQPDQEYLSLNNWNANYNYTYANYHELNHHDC
The settings on record: protein: recombinant; tags: N-terminal GST; dsDNA, one strand shown. The method, boiled down: as §1

The next assay deals with ELF4 (Homo sapiens, UniProt Q99607 1-663). The settings on record: protein: recombinant; tags: N-terminal GST; dsDNA, one strand shown. The method, boiled down: as §1
ELF4, sequence (Q99607 whole entry): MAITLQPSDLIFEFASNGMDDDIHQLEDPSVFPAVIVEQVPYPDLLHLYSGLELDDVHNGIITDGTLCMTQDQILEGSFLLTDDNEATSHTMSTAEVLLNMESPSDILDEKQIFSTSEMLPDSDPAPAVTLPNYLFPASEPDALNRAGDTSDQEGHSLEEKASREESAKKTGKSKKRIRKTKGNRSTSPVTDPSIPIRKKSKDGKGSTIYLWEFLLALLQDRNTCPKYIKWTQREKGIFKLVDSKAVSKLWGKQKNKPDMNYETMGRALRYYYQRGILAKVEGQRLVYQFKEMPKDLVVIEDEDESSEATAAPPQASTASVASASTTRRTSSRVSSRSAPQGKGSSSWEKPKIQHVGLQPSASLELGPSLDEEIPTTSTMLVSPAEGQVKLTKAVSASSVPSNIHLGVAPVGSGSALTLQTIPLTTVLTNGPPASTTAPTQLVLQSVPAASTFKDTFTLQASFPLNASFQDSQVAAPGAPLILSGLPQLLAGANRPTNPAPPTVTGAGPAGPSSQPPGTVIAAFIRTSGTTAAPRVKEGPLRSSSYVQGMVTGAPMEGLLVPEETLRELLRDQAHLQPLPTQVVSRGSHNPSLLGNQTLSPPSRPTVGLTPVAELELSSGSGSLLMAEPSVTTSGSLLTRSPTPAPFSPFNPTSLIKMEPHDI
A further assay deals with T3, ELK4 (Homo sapiens, UniProt P28324-2 1-405).
T3 sequence: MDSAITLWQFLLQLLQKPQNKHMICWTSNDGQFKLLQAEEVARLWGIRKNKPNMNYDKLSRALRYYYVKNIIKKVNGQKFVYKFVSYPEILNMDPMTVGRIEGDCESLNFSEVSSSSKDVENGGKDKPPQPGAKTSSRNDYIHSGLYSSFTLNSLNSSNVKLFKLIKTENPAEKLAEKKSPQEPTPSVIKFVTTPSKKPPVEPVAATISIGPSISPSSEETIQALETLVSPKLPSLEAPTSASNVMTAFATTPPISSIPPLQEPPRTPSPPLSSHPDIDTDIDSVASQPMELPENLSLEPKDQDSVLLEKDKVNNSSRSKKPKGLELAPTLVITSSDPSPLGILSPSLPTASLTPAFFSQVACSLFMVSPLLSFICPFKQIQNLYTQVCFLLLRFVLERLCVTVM
The settings on record: protein: recombinant; tags: N-terminal GST; dsDNA, one strand shown. The essentials:
as §1

Another assay has as its target T4, ETV2 (Homo sapiens, UniProt O00321 1-342).
T4 sequence: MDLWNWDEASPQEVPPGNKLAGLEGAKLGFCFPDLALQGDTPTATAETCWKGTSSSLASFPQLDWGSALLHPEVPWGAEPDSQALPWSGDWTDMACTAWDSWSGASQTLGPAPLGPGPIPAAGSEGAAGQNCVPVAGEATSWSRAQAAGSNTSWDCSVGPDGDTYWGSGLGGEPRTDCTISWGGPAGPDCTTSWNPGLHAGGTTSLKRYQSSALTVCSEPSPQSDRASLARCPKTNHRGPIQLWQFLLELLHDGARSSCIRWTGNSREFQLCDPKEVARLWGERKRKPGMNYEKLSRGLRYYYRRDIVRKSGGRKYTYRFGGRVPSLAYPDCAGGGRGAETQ
The settings on record: protein: recombinant; tags: N-terminal GST; dsDNA, one strand shown. The method, boiled down: as §1

Another assay deals with T5, ELF3 (Homo sapiens, UniProt P78545 1-371).
T5 sequence: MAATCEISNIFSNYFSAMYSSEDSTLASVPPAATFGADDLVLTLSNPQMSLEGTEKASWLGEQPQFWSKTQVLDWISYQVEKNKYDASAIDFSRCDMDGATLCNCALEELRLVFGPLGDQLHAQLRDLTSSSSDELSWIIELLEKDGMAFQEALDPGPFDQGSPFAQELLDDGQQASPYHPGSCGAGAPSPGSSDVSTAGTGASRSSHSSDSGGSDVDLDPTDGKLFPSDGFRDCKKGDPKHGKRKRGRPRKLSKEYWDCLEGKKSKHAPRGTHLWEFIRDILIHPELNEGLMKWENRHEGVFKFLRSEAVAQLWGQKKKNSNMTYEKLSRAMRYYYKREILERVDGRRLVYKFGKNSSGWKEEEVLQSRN
The settings on record: protein: recombinant; tags: N-terminal GST; dsDNA, one strand shown. The essentials:
as §1

The next assay has as its target CRX (Homo sapiens, UniProt O43186 1-299). The settings on record: protein: recombinant; tags: N-terminal GST; dsDNA, one strand shown. The method, boiled down:
as §1

Another assay concerns the target ETV1 (Homo sapiens, UniProt P50549 1-477). The settings on record: protein: recombinant; tags: N-terminal GST; dsDNA, one strand shown. The essentials: as §1
A further assay deals with T6, ERF (Homo sapiens, UniProt P50548 1-548).
T6 sequence: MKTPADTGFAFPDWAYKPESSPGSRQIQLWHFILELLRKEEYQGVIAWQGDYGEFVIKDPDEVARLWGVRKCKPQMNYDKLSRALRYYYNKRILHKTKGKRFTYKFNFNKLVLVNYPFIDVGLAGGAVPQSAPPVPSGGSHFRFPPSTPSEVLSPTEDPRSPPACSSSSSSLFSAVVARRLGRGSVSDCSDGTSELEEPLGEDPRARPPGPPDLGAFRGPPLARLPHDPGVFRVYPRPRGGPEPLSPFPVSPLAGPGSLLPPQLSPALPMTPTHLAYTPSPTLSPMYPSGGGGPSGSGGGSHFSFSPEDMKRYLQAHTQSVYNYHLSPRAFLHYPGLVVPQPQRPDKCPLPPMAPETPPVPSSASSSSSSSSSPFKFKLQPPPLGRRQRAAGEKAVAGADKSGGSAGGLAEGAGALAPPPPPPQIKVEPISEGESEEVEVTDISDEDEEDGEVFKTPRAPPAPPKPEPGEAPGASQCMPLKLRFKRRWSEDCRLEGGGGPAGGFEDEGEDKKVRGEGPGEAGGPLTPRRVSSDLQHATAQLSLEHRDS
The settings on record: protein: recombinant; tags: N-terminal GST; dsDNA, one strand shown. The method, boiled down: as §1

The target of another assay is T7, ETV3L (Homo sapiens, UniProt Q6ZN32 1-361).
T7 sequence: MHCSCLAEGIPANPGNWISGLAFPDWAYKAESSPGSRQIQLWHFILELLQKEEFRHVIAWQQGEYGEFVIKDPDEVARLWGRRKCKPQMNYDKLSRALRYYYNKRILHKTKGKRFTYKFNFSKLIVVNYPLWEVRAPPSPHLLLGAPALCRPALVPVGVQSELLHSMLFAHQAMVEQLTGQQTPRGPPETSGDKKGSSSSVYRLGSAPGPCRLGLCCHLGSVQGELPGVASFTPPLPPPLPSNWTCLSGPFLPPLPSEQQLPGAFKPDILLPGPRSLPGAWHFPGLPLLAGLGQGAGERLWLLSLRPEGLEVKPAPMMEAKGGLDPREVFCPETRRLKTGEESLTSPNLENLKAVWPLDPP
The settings on record: protein: recombinant; tags: N-terminal GST; dsDNA, one strand shown. The essentials: as §1

In a further assay the target is T8, ETS2 (Homo sapiens, UniProt P15036 1-469).
T8 sequence: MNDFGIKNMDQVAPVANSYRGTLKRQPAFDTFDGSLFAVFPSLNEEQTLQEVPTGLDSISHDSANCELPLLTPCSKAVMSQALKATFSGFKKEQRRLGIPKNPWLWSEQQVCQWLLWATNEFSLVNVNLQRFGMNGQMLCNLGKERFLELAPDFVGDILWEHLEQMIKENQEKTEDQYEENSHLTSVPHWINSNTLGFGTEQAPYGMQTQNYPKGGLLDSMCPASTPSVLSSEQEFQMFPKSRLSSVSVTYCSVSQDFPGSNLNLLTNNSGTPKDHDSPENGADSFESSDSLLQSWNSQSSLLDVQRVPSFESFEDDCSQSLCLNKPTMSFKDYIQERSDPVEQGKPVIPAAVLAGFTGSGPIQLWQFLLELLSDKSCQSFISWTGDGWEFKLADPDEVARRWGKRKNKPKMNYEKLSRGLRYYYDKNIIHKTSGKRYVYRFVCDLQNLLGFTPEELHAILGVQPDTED
The settings on record: protein: recombinant; tags: N-terminal GST; dsDNA, one strand shown. The essentials:
as §1

The next assay concerns the target T9, SPDEF (Homo sapiens, UniProt O95238 1-335).
T9 sequence: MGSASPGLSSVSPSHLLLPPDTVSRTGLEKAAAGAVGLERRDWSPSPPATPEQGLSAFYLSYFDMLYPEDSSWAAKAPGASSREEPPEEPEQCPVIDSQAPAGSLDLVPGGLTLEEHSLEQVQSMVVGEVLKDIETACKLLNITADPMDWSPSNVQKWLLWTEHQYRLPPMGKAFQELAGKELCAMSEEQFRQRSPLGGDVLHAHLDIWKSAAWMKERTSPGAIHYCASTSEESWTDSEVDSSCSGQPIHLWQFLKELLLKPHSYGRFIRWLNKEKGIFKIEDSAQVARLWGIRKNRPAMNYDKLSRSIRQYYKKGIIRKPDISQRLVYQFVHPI
The settings on record: protein: recombinant; tags: N-terminal GST; dsDNA, one strand shown. The essentials: as §1

The target of the next assay is T10, ETV7 (Homo sapiens, UniProt Q9Y603 1-341).
T10 sequence: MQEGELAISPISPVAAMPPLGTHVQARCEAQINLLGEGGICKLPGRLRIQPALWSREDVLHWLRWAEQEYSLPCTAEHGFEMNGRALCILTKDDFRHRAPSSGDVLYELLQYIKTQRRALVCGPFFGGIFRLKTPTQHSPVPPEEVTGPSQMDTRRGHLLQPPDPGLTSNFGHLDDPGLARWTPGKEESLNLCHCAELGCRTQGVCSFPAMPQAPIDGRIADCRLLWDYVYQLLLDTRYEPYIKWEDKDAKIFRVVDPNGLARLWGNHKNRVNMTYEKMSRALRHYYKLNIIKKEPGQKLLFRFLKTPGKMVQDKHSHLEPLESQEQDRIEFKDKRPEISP
The settings on record: protein: recombinant; tags: N-terminal GST; dsDNA, one strand shown. The essentials: as §1

Another assay concerns the target T11, ELF5 (Homo sapiens, UniProt Q9UKW6-2 1-255).
T11 sequence: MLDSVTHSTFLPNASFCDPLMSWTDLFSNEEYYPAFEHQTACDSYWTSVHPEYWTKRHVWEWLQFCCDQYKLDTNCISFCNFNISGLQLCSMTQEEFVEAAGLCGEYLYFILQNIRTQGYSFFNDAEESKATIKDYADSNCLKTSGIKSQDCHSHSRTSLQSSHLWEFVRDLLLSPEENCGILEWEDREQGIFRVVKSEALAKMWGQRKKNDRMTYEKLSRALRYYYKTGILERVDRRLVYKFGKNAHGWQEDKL
The settings on record: protein: recombinant; tags: N-terminal GST; dsDNA, one strand shown. The essentials: as §1

A further assay concerns the target T12, ETV3 (Homo sapiens, UniProt P41162-2 1-143).
T12 sequence: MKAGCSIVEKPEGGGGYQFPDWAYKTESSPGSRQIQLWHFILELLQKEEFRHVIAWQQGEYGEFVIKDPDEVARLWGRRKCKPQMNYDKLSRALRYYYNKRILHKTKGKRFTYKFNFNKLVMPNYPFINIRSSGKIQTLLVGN
The settings on record: protein: recombinant; tags: N-terminal GST; dsDNA, one strand shown. The essentials:
as §1

Another assay addresses ETV6 (Homo sapiens, UniProt P41212 1-452). The settings on record: protein: recombinant; tags: N-terminal GST; dsDNA, one strand shown. The method, boiled down: as §1

CRX, sequence (O43186 whole entry): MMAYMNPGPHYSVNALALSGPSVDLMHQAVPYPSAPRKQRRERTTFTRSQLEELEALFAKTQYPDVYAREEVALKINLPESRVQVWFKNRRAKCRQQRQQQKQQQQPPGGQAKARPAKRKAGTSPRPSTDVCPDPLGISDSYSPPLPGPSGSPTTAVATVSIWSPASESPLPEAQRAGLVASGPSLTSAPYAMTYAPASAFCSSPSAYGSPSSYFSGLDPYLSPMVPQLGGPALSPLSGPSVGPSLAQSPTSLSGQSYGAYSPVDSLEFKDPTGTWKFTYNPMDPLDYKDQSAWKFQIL
ETV5, sequence (P41161 whole entry): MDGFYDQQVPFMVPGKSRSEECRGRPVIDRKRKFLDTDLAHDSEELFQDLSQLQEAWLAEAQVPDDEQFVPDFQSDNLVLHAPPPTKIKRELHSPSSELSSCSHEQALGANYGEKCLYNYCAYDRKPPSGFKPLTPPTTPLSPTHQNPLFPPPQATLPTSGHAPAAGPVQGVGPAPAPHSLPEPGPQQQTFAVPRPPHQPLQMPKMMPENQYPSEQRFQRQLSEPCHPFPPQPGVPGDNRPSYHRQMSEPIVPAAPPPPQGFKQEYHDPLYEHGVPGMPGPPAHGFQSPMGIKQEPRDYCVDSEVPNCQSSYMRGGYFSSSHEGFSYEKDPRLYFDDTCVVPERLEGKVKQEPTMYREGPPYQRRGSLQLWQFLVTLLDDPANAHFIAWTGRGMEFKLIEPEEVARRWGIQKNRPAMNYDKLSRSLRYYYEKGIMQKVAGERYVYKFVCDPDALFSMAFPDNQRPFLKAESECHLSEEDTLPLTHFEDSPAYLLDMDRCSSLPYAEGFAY
ETV6, sequence (P41212 whole entry): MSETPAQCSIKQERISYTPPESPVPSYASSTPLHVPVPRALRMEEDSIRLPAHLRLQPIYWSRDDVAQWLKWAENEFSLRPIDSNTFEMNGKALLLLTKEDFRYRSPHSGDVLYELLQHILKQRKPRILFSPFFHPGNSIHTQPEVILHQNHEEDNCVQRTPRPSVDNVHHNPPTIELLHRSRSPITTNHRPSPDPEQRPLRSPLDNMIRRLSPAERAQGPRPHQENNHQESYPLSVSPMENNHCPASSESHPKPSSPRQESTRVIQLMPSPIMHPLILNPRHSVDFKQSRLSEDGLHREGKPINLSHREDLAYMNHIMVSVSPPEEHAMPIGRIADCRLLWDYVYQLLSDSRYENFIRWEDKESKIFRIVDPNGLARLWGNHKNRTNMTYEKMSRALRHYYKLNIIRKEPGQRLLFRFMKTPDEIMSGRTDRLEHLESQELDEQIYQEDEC
ETV1, sequence (P50549 whole entry): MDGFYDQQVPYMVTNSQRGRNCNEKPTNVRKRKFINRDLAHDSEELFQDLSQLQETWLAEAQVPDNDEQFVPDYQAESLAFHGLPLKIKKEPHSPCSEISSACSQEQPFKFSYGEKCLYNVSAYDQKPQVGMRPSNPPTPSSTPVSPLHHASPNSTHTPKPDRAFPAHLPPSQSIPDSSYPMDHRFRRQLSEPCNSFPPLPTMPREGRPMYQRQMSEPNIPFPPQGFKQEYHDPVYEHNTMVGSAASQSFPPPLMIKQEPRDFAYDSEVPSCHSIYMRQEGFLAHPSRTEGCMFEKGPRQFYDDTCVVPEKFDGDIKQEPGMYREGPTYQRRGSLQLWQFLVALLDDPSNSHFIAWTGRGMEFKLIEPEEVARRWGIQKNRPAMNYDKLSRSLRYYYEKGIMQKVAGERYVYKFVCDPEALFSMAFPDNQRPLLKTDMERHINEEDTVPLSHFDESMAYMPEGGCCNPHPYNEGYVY

In the case of ATGCTA, the binding signal with FEV was 1.32 fold enrichment (6-mer frequency, TF over GST control); with ETV5, 1.33 fold enrichment (6-mer frequency, TF over GST control); with HSF1, 1.46 fold enrichment (6-mer frequency, TF over GST control); in the assay with SPIC, 1.23 fold enrichment (6-mer frequency, TF over GST control); with ELF4, 1.3 fold enrichment (6-mer frequency, TF over GST control); with ELK4, 1.32 fold enrichment (6-mer frequency, TF over GST control). In addition, the binding signal was 1.43 fold enrichment (6-mer frequency, TF over GST control) with ETV2; 1.29 fold enrichment (6-mer frequency, TF over GST control) with ELF3; 1.45 fold enrichment (6-mer frequency, TF over GST control) in the assay with CRX; 1.31 fold enrichment (6-mer frequency, TF over GST control) with ETV1; 1.26 fold enrichment (6-mer frequency, TF over GST control) with ERF; 1.37 fold enrichment (6-mer frequency, TF over GST control) in the assay with ETV3L. In addition, the binding signal was 1.25 fold enrichment (6-mer frequency, TF over GST control) with ETS2; 1.23 fold enrichment (6-mer frequency, TF over GST control) in the assay with SPDEF; 1.3 fold enrichment (6-mer frequency, TF over GST control) in the assay with ETV7; 1.28 fold enrichment (6-mer frequency, TF over GST control) with ELF5; 1.28 fold enrichment (6-mer frequency, TF over GST control) in the assay with ETV3; 1.27 fold enrichment (6-mer frequency, TF over GST control) with ETV6.

These data come from article PMC7862700, “An all-to-all approach to the identification of sequence-specific readers for epigenetic DNA modifications on cytosine”.
